Inconclusive results are not listed. Active and inactive are the calls of the source. Unless noted, calls come from the whole dose curve; as a rule, active = well fitted curve in the direction sought with a large enough effect in the repeat runs; inconclusive = weak or mixed curves; inactive = no such curve, though single readings can be large; an effect the other way counts as inactive or inconclusive.
Legend:
[1] = qHTS assay to test for compound auto fluorescence at 535 nm (green) in HEK293 cells (AID 720680)
[2] = qHTS assay to test for compound auto fluorescence at 460 nm (blue) in HEK293 cell free culture (AID 720681)
In short: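 Test compounds were pinned into cell-free culture medium (DMEM with 10% FBS) and fluorescence was read directly at Ex/Em 405/460 nm. Signals were expressed as fluorescence equivalents of triamterene, with DMSO vehicle as control.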

[3] = qHTS assay to test for compound auto fluorescence at 535 nm (green) in HEK293 cell free culture (AID 720682)
In short: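 Measurement is a direct plate read of green fluorescence (485 nm in, 535 nm out) after compound addition to serum-supplemented DMEM lacking cells, with fluorescein used to express intensities.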

[4] = qHTS assay to test for compound auto fluorescence at 590 nm (red) in HEK293 cell free culture (AID 720683)
In short: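 Tox21 10K library compounds were pinned into cell-free DMEM with 10% FBS and fluorescence was read at excitation 540 nm. Activity is expressed as Rose Bengal sodium equivalency.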

[5] = qHTS assay to test for compound auto fluorescence at 590 nm (red) in HepG2 cell free culture (AID 720684)
In short: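 Ex 540 / Em 590 nm read of compound in cell-free MEM (10% FBS). Rose Bengal sodium reference.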

[6] = qHTS assay to test for compound auto fluorescence at 460 nm (blue) in HepG2 cell free culture (AID 720685)
In short: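 Cell-free plates of MEM plus 10% FBS received 23 nL compound or DMSO vehicle; blue-channel (405/460 nm) intensity scored against triamterene as reference fluorophore.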

[7] = qHTS assay to test for compound auto fluorescence at 535 nm (green) in HepG2 cell free culture (AID 720686)
[8] = qHTS assay to test for compound auto fluorescence at 460 nm (blue) in HepG2 cells (AID 720687)
In short: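 Cells (2,000/well in MEM with 10% FBS) attached overnight at 37 C, then were exposed to compound or DMSO for 1 hr at 37 C, 5% CO2. Fluorescence read at Ex/Em 405/460 nm, expressed as triamterene-equivalent signal.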

[9] = target: Glucocorticoid receptor (Homo sapiens) (UniProt P04150); experiment: qHTS assay to identify small molecule agonists of the glucocorticoid receptor (GR) signaling pathway (AID 720691; active = well fitted activation curve with a large enough effect in the signal ratio in the repeat runs, not every such curve was filed as active; the % refers to the signal ratio)
Chain of Glucocorticoid receptor (Homo sapiens) (P04150 whole entry, looked up): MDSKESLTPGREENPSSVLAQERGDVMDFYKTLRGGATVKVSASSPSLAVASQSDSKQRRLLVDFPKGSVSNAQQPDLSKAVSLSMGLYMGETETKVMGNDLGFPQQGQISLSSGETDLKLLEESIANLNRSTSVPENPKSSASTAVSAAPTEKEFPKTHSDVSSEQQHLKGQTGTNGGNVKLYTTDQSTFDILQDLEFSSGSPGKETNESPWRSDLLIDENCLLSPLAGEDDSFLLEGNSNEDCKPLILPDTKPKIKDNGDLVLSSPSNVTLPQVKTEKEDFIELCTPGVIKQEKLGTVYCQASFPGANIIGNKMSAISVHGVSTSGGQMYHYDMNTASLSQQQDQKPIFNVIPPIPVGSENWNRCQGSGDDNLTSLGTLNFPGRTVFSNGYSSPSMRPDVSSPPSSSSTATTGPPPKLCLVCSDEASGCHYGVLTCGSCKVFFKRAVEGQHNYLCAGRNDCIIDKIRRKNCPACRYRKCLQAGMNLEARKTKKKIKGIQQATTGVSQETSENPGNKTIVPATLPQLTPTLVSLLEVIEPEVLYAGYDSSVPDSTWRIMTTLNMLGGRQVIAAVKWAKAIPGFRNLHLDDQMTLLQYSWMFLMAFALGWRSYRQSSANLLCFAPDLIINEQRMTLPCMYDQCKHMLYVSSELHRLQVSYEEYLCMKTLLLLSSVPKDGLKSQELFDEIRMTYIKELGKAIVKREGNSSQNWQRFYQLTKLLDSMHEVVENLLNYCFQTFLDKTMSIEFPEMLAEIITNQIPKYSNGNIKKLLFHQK
In short: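 Compounds in DMSO, alongside positive controls, were added to GR-bla HeLa reporter cells and incubated 18 h at 37 C; GRE-driven beta-lactamase was detected by fluorescence after 2 h with FRET substrate at room temperature.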

[10] = target: Glucocorticoid receptor (Homo sapiens) (UniProt P04150); experiment: qHTS assay to identify small molecule antagonists of the glucocorticoid receptor (GR) signaling pathway (AID 720692; active = well fitted inhibition curve with a large enough effect in the signal ratio in the repeat runs, not every such curve was filed as active; the % refers to the signal ratio)
In short: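 In a 1536-well cell format, compounds were added 4 h after seeding GR-bla HeLa cells, together with dexamethasone at 5 nM final; reporter activity was measured by FRET-substrate fluorescence following 18 h at 37 C.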

[11] = qHTS assay to identify small molecule antagonists of the glucocorticoid receptor (GR) signaling pathway - cell viability counter screen (AID 720693); note: nearly all actives have a fitted effect of over 55% in size
[12] = qHTS assay for identifying genotoxic compounds that show differential cytotoxicity against isogenic chicken DT40 cell lines with known DNA damage response pathways - wild type cell line (AID 743012); note: nearly all actives have a fitted effect of over 60% in size
In short: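 Viability of DNA repair-proficient chicken DT40 cells was assessed by CellTiter-Glo luminescence following 40 h compound exposure at 37 C/5% CO2.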

[13] = qHTS assay for identifying genotoxic compounds that show differential cytotoxicity against isogenic chicken DT40 cell lines with known DNA damage response pathways - Rev3 mutant cell line (AID 743014); note: nearly all actives have a fitted effect of over 55% in size
[14] = qHTS assay to identify small molecule antagonists of the androgen receptor (AR) signaling pathway - cell viability counter screen (AID 743033; note: nearly all actives have a fitted effect of over 45% in size)
[15] = qHTS assay to identify small molecule antagonists of the androgen receptor (AR) signaling pathway using the MDA cell line - cell viability counter screen (AID 743041; note: nearly all actives have a fitted effect of over 45% in size)
In short: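 In this qHTS counter assay, fluorescence intensity after CellTiter-Fluor addition indicated viability of MDA-kb2 AR-luc cells given compounds and R1881 for 16 h at 37C.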

[16] = qHTS assay for identifying genotoxic compounds that show differential cytotoxicity against isogenic chicken DT40 cell lines with known DNA damage response pathways - Rad54/Ku70 mutant cell line (AID 743015); note: nearly all actives have a fitted effect of over 60% in size
[17] = target: Androgen receptor (Homo sapiens) (UniProt P10275); experiment: qHTS assay to identify small molecule antagonists of the androgen receptor (AR) signaling pathway (AID 743035; active = well fitted inhibition curve with a large enough effect in the signal ratio in the repeat runs, not every such curve was filed as active; the % refers to the signal ratio)
Chain of Androgen receptor (Homo sapiens) (P10275 whole entry, looked up): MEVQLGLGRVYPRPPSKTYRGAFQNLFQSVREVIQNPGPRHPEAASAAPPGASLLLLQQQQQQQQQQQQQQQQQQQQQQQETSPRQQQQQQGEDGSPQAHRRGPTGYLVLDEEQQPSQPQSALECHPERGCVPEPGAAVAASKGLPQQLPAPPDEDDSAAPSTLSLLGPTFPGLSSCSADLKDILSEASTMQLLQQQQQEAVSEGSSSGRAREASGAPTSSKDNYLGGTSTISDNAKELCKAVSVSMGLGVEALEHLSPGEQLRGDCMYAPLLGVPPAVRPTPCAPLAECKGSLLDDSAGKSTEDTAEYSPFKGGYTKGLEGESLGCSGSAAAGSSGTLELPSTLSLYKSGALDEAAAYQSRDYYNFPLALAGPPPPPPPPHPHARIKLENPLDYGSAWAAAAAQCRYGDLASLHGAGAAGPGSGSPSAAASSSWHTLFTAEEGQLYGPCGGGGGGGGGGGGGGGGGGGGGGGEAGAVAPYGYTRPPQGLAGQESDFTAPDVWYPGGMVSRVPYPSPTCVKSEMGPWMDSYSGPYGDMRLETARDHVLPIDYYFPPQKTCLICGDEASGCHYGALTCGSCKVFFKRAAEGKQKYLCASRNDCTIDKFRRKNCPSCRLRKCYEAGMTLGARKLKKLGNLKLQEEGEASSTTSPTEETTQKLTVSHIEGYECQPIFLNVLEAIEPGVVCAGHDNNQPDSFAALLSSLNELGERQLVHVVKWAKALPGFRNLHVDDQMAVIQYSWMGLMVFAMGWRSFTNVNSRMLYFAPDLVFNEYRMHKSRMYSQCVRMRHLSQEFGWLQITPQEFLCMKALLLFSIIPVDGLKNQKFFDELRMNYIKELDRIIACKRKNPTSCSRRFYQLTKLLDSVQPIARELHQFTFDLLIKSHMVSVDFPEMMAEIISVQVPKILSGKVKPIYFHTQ
In short: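 Reporter HEK293 cells were exposed to compounds and R1881 overnight (16 h, 37C); beta-lactamase activity was then quantified by FRET fluorescence.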

[18] = target: Androgen receptor (Homo sapiens) (UniProt P10275); experiment: qHTS assay to identify small molecule agonists of the androgen receptor (AR) signaling pathway (AID 743036; active = well fitted activation curve with a large enough effect in the signal ratio in the repeat runs, with a control signal flat, not every such curve was filed as active; the % refers to the signal ratio)
In short: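 Beta-lactamase under UAS control, stably integrated in HEK293 GripTite cells, reports receptor activation. After 16 h compound treatment, cells received FRET substrate for 2 h at room temperature before fluorescence reading.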

[19] = target: Androgen receptor (Homo sapiens) (UniProt P10275); experiment: qHTS assay to identify small molecule agonists of the androgen receptor (AR) signaling pathway using the MDA cell line (AID 743040; note: nearly all actives have a fitted effect of over 20% in size)
In short: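 Cell-based luciferase reporter: MDA-kb2, MMTV promoter (AR + GR response elements). 16 h compound exposure at 37C; ONE-Glo, 30 min RT, luminescence.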

[20] = target: Androgen receptor (Homo sapiens) (UniProt P10275); experiment: qHTS assay to identify small molecule antagonists of the androgen receptor (AR) signaling pathway using the MDA cell line (AID 743042; note: nearly all actives have a fitted effect of over 55% in size)
In short: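 MDA-kb2 cells (human breast carcinoma, stably carrying an MMTV-luciferase reporter responsive to AR and GR) were plated at 3,000 cells/well and preincubated 5 hr at 37C, then given compound plus R1881 agonist for 16 h. ONE-Glo luminescence was read.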
% is set by controls: 0 for no effect and ±100 for the full control effect.

COCCOCCOCCOCCOCCO
inactive: outcome [1] | outcome [2] | outcome [3] | outcome [4] | outcome [5] | outcome [6] | outcome [7] | outcome [8] | Potency [9] | outcome [10] | outcome [11] | Potency [12] | Potency [13] | Potency [14]

CC[C@H](C)C(=O)O[C@H]1C[C@H](O)C=C2C=C[C@H](C)[C@H](CC[C@@H](O)C[C@@H](O)CC(=O)O)[C@H]21
inactive: outcome [1] | outcome [2] | outcome [3] | outcome [4] | outcome [5] | outcome [6] | outcome [7] | outcome [8] | Potency [9] | outcome [10] | outcome [11] | Potency [12] | Potency [14] | Potency [15]

CCO[Si](CCCS)(OCC)OCC
inactive: outcome [1] | outcome [2] | outcome [3] | outcome [4] | outcome [5] | outcome [6] | outcome [7] | outcome [8] | Potency [9] | outcome [10] | outcome [11] | Potency [12] | Potency [16] | Potency [14]

Cc1cccc(C)c1NC(=O)c1ccccc1C(=O)O
inactive: outcome [1] | outcome [2] | outcome [3] | outcome [4] | outcome [5] | outcome [6] | outcome [7] | outcome [8] | Potency [9] | outcome [10] | outcome [11] | Potency [12] | Potency [13] | Potency [16] | Potency [14] | Potency [17] | outcome [18] | outcome [19] | Potency [15] | Potency [20]

CC(C)=CCOC(=O)c1ccccc1
inactive: outcome [1] | outcome [2] | outcome [3] | outcome [4] | outcome [5] | outcome [6] | outcome [7] | outcome [8] | Potency [9] | outcome [10] | outcome [11] | Potency [12] | Potency [13] | Potency [16] | Potency [14] | Potency [15]

O=C(CCNNC(=O)c1ccncc1)NCc1ccccc1
inactive: outcome [1] | outcome [2] | outcome [3] | outcome [4] | outcome [5] | outcome [6] | outcome [7] | outcome [8] | Potency [9] | outcome [10] | outcome [11] | Potency [12] | Potency [13] | Potency [16] | Potency [14] | Potency [15]

COc1ccc(C2CNC(=O)C2)cc1OC1CCCC1 (configuration not stated)
inactive: fluorescence, % of fluorescein [1] 0.0387% [at 18.6 µM] | fluorescence, % of fluorescent control [2] -0.0755% [at 18.6 µM] | activity change [3] 0.0153% [at 18.6 µM] | fluorescence, % of fluorescent control [4] -0.222% [at 18.6 µM] | fluorescence, % of Rose Bengal [5] 0.472% [at 18.6 µM] | fluorescence, % of fluorescent control [6] -0.0095% [at 18.6 µM] | fluorescence, % of fluorescein control [7] -0.0056% [at 18.6 µM] | fluorescence, % of fluorescent control [8] -0.0914% [at 18.6 µM] | Potency [9] | outcome [10] | outcome [11] | Potency [12] | Potency [13] | Potency [16] | Potency [14]

C=C(C)C(=O)OCCN(CC)CC
inactive: outcome [1] | outcome [2] | outcome [3] | outcome [4] | outcome [5] | outcome [6] | outcome [7] | outcome [8] | Potency [9] | outcome [10] | outcome [11] | Potency [12] | Potency [13] | Potency [14] | outcome [18] | outcome [19] | Potency [20]

COc1cc(N)ccc1C
inactive: outcome [1] | outcome [2] | outcome [3] | outcome [4] | outcome [5] | outcome [6] | outcome [7] | outcome [8] | Potency [9] | outcome [10] | outcome [11] | Potency [12] | Potency [16] | Potency [14] | Potency [15]

O=C(O)c1cc(Br)c(O)c(Br)c1
inactive: outcome [1] | outcome [2] | outcome [3] | outcome [4] | outcome [5] | outcome [6] | outcome [7] | outcome [8] | Potency [9] | outcome [10] | outcome [11] | Potency [14] | Potency [17] | outcome [18] | outcome [19] | Potency [15] | Potency [20]

NCCN1CCOCC1
inactive: outcome [1] | outcome [2] | outcome [3] | outcome [4] | outcome [5] | outcome [6] | outcome [7] | outcome [8] | Potency [9] | outcome [10] | outcome [11] | Potency [12] | Potency [16] | Potency [14] | Potency [15]

CCCCN
inactive: outcome [1] | outcome [2] | outcome [3] | outcome [4] | outcome [5] | outcome [6] | outcome [7] | outcome [8] | Potency [9] | outcome [10] | outcome [11] | Potency [12] | Potency [16] | Potency [15]

Cc1ccc(C=O)cc1C
inactive: outcome [1] | outcome [2] | outcome [3] | outcome [4] | outcome [5] | outcome [6] | outcome [7] | outcome [8] | Potency [9] | outcome [10] | outcome [11] | Potency [12] | Potency [13] | Potency [16] | Potency [14]

COc1cc(NS(=O)(=O)c2ccc(N)cc2)nc(OC)n1
inactive: fluorescence, % of fluorescein [1] 0.0037% [at 18.6 µM] | fluorescence, % of fluorescent control [2] 0.0589% [at 18.6 µM] | activity change [3] -0.0247% [at 18.6 µM] | fluorescence, % of fluorescent control [4] 0.0115% [at 18.6 µM] | fluorescence, % of Rose Bengal [5] 0.441% [at 18.6 µM] | fluorescence, % of fluorescent control [6] -0.0655% [at 18.6 µM] | fluorescence, % of fluorescein control [7] -0.0376% [at 18.6 µM] | fluorescence, % of fluorescent control [8] 0.0701% [at 18.6 µM] | Potency [9] | outcome [10] | outcome [11] | Potency [12] | Potency [13] | Potency [14] | Potency [17] | outcome [18] | outcome [19] | Potency [15] | Potency [20]

C=C(C)C(=O)OCCOP(=O)(O)OCCOC(=O)C(=C)C
inactive: outcome [1] | outcome [2] | outcome [3] | outcome [4] | outcome [5] | outcome [6] | outcome [7] | outcome [8] | Potency [9] | outcome [10] | outcome [11] | Potency [12] | Potency [13] | Potency [16] | Potency [14] | Potency [15]

— PubChem BioAssay (Tox21)
